Data reported in PubChem BioAssay (EPA / NIEHS).
Records with an inconclusive call do not appear. Calls of active or inactive are those of the source. How the source made its calls, unless noted: active means hit-call score of the fitted dose curve at least 0.9, where 1 is the maximum; inactive means score below 0.9.

Key:
[1] = ACEA_ER_80hr: ACEA Biosciences xCELLigence Real-Time Cell Analysis on Estrogen Receptor Agonism for Proliferation (AID 2282667; active means hit-call score of the fitted dose curve at least 0.9, where 1 is the maximum); settings: T47D proliferation, impedance (xCELLigence), 80 h
How it was run: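 Estrogen-driven proliferation is captured as electrode impedance in T47D cells 80 h after compound addition. Test articles ran at 8 concentrations, 1:4 dilutions from 100 uM final, in two replicate plates.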

[2] = ATG_CRE_CIS: Attagene CIS-FACTORIAL HepG2 Assay for human cAMP Responsive Element (CRE) binding protein 3 (AID 2282926); settings: HepG2 CRE cis-reporter, Attagene multiplexed mRNA; actives raise or lower the signal
How it was run: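 Transfected HepG2 were treated for 24 hours, then RNA was extracted and reporter cDNA amplified with sequence-specific primers. Labelled fragments were separated by capillary electrophoresis, and the CRE signal was fitted bidirectionally with DMSO as baseline.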

[3] = target: CCAAT/enhancer-binding protein beta (Homo sapiens) (UniProt P17676); experiment: ATG_C_EBP_CIS: Attagene CIS-FACTORIAL HepG2 Assay for human CCAAT/Enhancer Binding Protein (C/EBP) beta (AID 2282927); settings: HepG2 Attagene cis-factorial transcription factor reporter; actives raise or lower the signal
Chain of CCAAT/enhancer-binding protein beta (Homo sapiens) (P17676 whole entry, looked up, the tested form may be a part): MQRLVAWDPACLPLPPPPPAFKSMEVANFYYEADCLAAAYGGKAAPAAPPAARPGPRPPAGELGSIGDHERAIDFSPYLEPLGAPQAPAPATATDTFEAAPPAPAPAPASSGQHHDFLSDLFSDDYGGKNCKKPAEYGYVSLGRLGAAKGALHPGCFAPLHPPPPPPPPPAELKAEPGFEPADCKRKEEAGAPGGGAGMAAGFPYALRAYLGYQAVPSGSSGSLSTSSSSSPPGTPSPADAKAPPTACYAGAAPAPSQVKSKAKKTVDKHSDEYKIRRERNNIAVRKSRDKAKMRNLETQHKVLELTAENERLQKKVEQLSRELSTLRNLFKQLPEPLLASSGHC
How it was run: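 Endogenous C/EBPb-driven reporter transcripts measured in transfected human HepG2 cells at 24 h via RT-PCR and capillary electrophoresis of labelled fragments. Activity fitted in both directions relative to DMSO baseline.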

[4] = ATG_CMV_CIS: Attagene CIS-FACTORIAL HepG2 Assay for human CMV (Internal Marker) (AID 2282928); settings: HepG2 CMV promoter reporter, transcription factor profiling; actives raise or lower the signal;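 further: endpoint acts as a background internal control marker rather than a target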
How it was run: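 Endogenous transcription factor activity read in HepG2 via transfected cis-promoter reporter units. After 24 h dosing, reporter mRNA measured by RT-PCR/capillary electrophoresis; gain or loss of signal fit relative to DMSO.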

[5] = ATG_DR4_LXR_CIS: Attagene CIS-FACTORIAL HepG2 Assay for human Liver X Receptor (LXR), DR4 submotif (AID 2282929); settings: HepG2 Attagene DR4 cis-reporter, mRNA transcription; actives raise or lower the signal
How it was run: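 HepG2, transient MRTU transfection, cis-element (DR4) promoter; 24 h compound exposure; total RNA → oligo(dT) RT → PCR → 6-FAM primer extension → HpaI cut → CE. Gain/loss vs DMSO, bidirectional fit.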

[6] = target: Aryl hydrocarbon receptor (Homo sapiens) (UniProt P35869); experiment: ATG_Ahr_CIS: Attagene CIS-FACTORIAL HepG2 Assay for human Aryl Hydrocarbon Receptor (Ahr) (AID 2282930); settings: HepG2 AhR cis-factorial reporter transcription; actives raise or lower the signal
Chain of Aryl hydrocarbon receptor (Homo sapiens) (P35869 whole entry, looked up): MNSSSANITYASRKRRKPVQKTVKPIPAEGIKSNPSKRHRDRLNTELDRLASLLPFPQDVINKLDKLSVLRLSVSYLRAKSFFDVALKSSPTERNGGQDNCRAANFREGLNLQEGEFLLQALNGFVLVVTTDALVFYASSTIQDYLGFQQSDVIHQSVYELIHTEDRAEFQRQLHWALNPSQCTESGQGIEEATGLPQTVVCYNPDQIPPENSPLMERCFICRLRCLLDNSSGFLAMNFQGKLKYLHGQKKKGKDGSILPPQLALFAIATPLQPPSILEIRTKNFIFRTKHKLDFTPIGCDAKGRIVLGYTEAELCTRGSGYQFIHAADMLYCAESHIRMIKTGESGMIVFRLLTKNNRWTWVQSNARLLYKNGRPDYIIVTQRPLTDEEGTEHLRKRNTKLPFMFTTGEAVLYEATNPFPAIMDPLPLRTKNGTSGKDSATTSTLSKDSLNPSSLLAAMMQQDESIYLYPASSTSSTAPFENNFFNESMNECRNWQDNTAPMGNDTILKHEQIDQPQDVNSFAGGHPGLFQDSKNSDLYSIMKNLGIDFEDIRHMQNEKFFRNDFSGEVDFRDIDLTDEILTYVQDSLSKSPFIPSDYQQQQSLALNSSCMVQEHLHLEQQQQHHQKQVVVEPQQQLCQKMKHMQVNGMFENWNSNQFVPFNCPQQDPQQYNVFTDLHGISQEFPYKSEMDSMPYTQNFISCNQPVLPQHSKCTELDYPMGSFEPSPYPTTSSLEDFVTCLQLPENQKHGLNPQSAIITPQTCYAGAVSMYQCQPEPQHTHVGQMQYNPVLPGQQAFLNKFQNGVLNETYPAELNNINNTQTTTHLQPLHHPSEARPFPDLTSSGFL
How it was run: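 Reporter mRNA levels, quantified by RT-PCR and fluorescent capillary electrophoresis, reflect endogenous AhR transcriptional activity in HepG2 cells carrying transfected cis-promoter reporter constructs. Readout at 24 h post-dose; gain or loss fitted against DMSO baseline.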

[7] = ATG_AP_1_CIS: Attagene CIS-FACTORIAL HepG2 Assay for human Activator Protein 1 (AP-1) (AID 2282931); settings: HepG2 Attagene cis-factorial AP-1 reporter mRNA; actives raise or lower the signal
How it was run: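 Transient MRTU transfection of HepG2 → 24 h chemical treatment → RNA isolation, RT-PCR, 6-FAM labelling, HpaI digest → capillary electrophoresis. Fit: bidirectional, DMSO negative control.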

[8] = ATG_AP_2_CIS: Attagene CIS-FACTORIAL HepG2 Assay for human Activator Protein 2 (AP-2) (AID 2282932); settings: HepG2 AP-2 cis-reporter, Attagene transcription factor profiling; actives raise or lower the signal
How it was run: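 HepG2, transient MRTU transfection, cis-regulated reporters; 24 h compound exposure; RNA isolated, RT-PCR, 6-FAM labelling, HpaI digest, CE fluorescence. DMSO = negative control/baseline, bidirectional fit.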

[9] = ATG_BRE_CIS: Attagene CIS-FACTORIAL HepG2 Assay for human Bone Morphogenetic Protein (BMP) Response Element (BRE) (AID 2282933); settings: HepG2 BMP response element reporter, Attagene transcription factor profiling; actives raise or lower the signal
How it was run: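 Gain- or loss-of-signal was derived by bidirectional fitting against DMSO controls. The signal came from reporter mRNA, measured by RT-PCR and capillary electrophoresis, in HepG2 cells transiently carrying multiple reporter units and dosed for 24 h.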

[10] = target: Retinoic acid receptor alpha (Homo sapiens) (UniProt P10276); experiment: ATG_DR5_RAR_CIS: Attagene CIS-FACTORIAL HepG2 Assay for human Retinoic Acid Receptor Alpha (RARE), DR5 submotif (AID 2282934); settings: HepG2 Attagene cis-factorial RARE DR5 reporter, mRNA; actives raise or lower the signal;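 on AC50: reporter responds to endogenous RAR alpha beta and gamma in HepG2 not RARA alone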
Chain of Retinoic acid receptor alpha (Homo sapiens) (P10276 whole entry, looked up): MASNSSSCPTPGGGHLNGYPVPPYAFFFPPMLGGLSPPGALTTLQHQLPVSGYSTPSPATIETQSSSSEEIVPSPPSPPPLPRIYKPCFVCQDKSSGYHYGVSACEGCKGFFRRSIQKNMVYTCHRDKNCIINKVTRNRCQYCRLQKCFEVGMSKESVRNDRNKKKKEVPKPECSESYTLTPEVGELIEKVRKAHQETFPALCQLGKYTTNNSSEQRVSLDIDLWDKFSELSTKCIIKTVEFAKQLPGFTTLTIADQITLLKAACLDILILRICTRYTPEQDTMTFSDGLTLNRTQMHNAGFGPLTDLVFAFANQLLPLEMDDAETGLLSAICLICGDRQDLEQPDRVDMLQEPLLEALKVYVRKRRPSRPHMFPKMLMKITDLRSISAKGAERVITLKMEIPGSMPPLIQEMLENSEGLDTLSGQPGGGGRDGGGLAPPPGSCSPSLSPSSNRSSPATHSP
How it was run: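 Reporter transcripts from a DR5-regulated unit, measured via RT-PCR plus capillary electrophoresis, reflect endogenous RAR activity in transiently transfected human HepG2 liver cells. Exposure lasted 24 h; gain or loss of signal scored against DMSO.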

[11] = target: Transcription factor E2F1 (Homo sapiens) (UniProt Q01094); experiment: ATG_E2F_CIS: Attagene CIS-FACTORIAL HepG2 Assay for human E2F Transcription Factor 1 (AID 2282935); settings: HepG2 Attagene cis-reporter, E2F reporter RNA transcripts; actives raise or lower the signal
Chain of Transcription factor E2F1 (Homo sapiens) (Q01094 whole entry, looked up): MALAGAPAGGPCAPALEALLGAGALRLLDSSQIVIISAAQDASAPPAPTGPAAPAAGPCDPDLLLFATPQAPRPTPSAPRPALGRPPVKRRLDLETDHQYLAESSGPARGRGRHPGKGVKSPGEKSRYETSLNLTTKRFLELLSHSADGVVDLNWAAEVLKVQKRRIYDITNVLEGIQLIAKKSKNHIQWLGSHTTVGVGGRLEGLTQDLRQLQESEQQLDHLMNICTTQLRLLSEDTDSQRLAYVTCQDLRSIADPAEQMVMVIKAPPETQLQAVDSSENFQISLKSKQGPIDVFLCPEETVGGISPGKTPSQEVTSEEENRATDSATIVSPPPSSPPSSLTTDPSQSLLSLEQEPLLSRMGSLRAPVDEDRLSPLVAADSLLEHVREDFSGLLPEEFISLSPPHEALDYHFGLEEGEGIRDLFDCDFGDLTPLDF
How it was run: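 Cis-element reporter mRNA induction in transiently transfected HepG2, 24 h exposure. Activity fitted in both directions relative to DMSO negative control.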

[12] = ATG_E_Box_CIS: Attagene CIS-FACTORIAL HepG2 Assay for human Enhancer Box (E-box) (AID 2282936); settings: HepG2 E-box cis-reporter transcription, actives raise or lower the signal
How it was run: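 Cells: HepG2 (human liver), transient MRTU transfection. Exposure 24 h. RNA → oligo(dT) RT → PCR → 6-FAM label → HpaI → CE. Activity fitted both directions relative to DMSO.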

[13] = ATG_M_61_CIS: Attagene CIS-FACTORIAL HepG2 Assay for M61 Transcription Factor (Internal Marker) (AID 2282937); settings: HepG2 Attagene CIS-FACTORIAL M61 internal marker reporter; actives raise or lower the signal
How it was run: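 Human liver HepG2, transient MRTU transfection (cis promoter elements), 24 h compound. Total RNA → oligo(dT) RT → PCR → FAM label → HpaI → CE. Internal background marker; bidirectional fitting, DMSO = baseline.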

[14] = ATG_EGR_CIS: Attagene CIS-FACTORIAL HepG2 Assay for human Early Growth Response 1 (EGR1) (AID 2282938); settings: HepG2 Attagene CIS-FACTORIAL EGR reporter mRNA; actives raise or lower the signal
How it was run: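 Transient transfection of human HepG2 with multiple cis-regulated reporter units, chemical exposure 24 h, total RNA isolated. Reverse transcription, PCR, fluorescent labelling and capillary electrophoresis quantify reporter transcripts; activity fitted bidirectionally against DMSO.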

[15] = ATG_Ets_CIS: Attagene CIS-FACTORIAL HepG2 Assay for human Erythroblast Transformation Specific (ETS) (AID 2282941); settings: HepG2 ETS cis-reporter transcription, actives raise or lower the signal
How it was run: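 Steps: transfect HepG2 with multiple reporter units; treat compound 24 h; isolate RNA, DNase-treat, reverse-transcribe; PCR-amplify, label with 6-FAM, digest with HpaI; separate by capillary electrophoresis. Activity fitted both directions versus DMSO.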

[16] = target: Hepatocyte nuclear factor 3-beta (Homo sapiens) (UniProt Q9Y261); experiment: ATG_FoxA2_CIS: Attagene CIS-FACTORIAL HepG2 Assay for human Forkhead box A2 (FOXA2) (AID 2282942); settings: HepG2 cis-reporter transcription factor activity, 24 h; actives raise or lower the signal
Chain of Hepatocyte nuclear factor 3-beta (Homo sapiens) (Q9Y261 whole entry, looked up): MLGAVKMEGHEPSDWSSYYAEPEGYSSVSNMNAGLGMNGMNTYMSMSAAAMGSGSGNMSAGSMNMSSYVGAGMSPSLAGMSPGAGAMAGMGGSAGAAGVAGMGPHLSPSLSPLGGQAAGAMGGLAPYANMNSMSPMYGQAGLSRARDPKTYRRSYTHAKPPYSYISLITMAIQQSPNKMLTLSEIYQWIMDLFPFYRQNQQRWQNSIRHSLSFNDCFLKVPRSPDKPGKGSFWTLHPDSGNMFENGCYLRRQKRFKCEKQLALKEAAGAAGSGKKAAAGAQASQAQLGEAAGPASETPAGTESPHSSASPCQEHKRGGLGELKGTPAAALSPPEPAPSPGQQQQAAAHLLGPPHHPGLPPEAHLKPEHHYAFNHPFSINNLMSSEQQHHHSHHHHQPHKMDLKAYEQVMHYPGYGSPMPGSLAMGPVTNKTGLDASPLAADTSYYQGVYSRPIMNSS
How it was run: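 Transient MRTU transfection of HepG2 liver cells; 24 h treatment; total RNA → oligo(dT) RT → PCR → FAM primer extension → HpaI cut → CE. Bidirectional fit vs DMSO.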

[17] = ATG_FoxO_CIS: Attagene CIS-FACTORIAL HepG2 Assay for human Forkhead box O (FoxO) (AID 2282943); settings: HepG2 Attagene cis-reporter, FoxO element, mRNA; actives raise or lower the signal
How it was run: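 Endogenous transcription factor activity read from multiplexed cis-promoter reporter transcripts in transiently transfected HepG2, 24 h after dosing. Reporter RNA measured via RT-PCR plus capillary electrophoresis of FAM-labeled products; gain or loss relative to DMSO.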

[18] = ATG_GATA_CIS: Attagene CIS-FACTORIAL HepG2 Assay for human GATA Binding Protein (AID 2282944); settings: HepG2 GATA cis-element reporter, Attagene multiplex mRNA; actives raise or lower the signal
How it was run: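 DMSO serves as negative control and baseline for bidirectional fitting of reporter mRNA changes. HepG2 cells bearing transiently transfected cis-promoter reporters were exposed 24 h; transcripts detected via RT-PCR and capillary electrophoresis.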

[19] = ATG_M_19_CIS: Attagene CIS-FACTORIAL HepG2 Assay for M19 Transcription Factor (Internal Marker) (AID 2282939); settings: HepG2 Attagene CIS-FACTORIAL M19 internal marker reporter; actives raise or lower the signal
How it was run: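 Following a 24 h exposure, RNA from transfected HepG2 cells was reverse-transcribed, PCR-amplified with reporter-specific primers, end-labelled with 6-FAM and HpaI-digested before capillary separation. Values represent gain or loss versus DMSO.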

[20] = ATG_ERE_CIS: Attagene CIS-FACTORIAL HepG2 Assay for Estrogen Response Element (ERE) (AID 2282940); settings: HepG2 ERE cis-reporter, Attagene RNA transcript; actives raise or lower the signal
How it was run: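 HepG2, transient cis-reporter units, 24 h exposure. RNA isolated, oligo(dT) RT, reporter-specific PCR, FAM extension, HpaI cut, CE detection. Gain/loss-of-signal vs DMSO.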

Measured: AC50

O=S(=O)(O)CCC(F)(F)C(F)(F)C(F)(F)C(F)(F)C(F)(F)C(F)(F)C(F)(F)C(F)(F)F
not listed: [19] | [20]
inactive: all other assays above

O=S(=O)(O)c1ccc(Cl)cc1
not listed: [11] | [20]
inactive: all other assays above

CCN(CC)c1ccc(C=O)c(O)c1
active: [5] 67.2 µM
not listed: [11]
inactive: all other assays above

Cc1ccc2c(c1)OCC(=O)CO2
not listed: [8]
inactive: all other assays above

O=S(=O)(OCC(F)(F)F)C(F)(F)C(F)(F)C(F)(F)C(F)(F)F
active: [4] 42.3 µM | [5] 104 µM | [7] 48.1 µM | [9] 58.2 µM | [10] 17.6 µM
not listed: [8]
inactive: all other assays above

CC(C)CC=C(C=O)c1ccccc1
active: [1] 24.1 µM | [5] 84.9 µM | [7] 100 µM | [20] 35.2 µM
not listed: [8] | [19]
inactive: all other assays above

Nc1cc([N+](=O)[O-])cc(Cl)c1O
not listed: [8] | [12]
inactive: all other assays above

O=C(O)C(F)(F)C(F)(F)C(F)(F)OC(F)(C(F)(F)F)C(F)(F)F
active: [5] 238 µM
not listed: [8] | [12] | [20]
inactive: all other assays above

COc1ccccc1C=O
not listed: [8] | [12]
inactive: all other assays above

O=C=Nc1cccc2c(N=C=O)cccc12
active: [6] 4.73 µM
not listed: [8] | [11] | [12] | [19]
inactive: all other assays above

C[Si](C)O[Si](C)C
not listed: [8]
inactive: all other assays above

COCCC(=O)OC
not listed: [11] | [12]
inactive: all other assays above

CC(C)OC=O
not listed: [8]
inactive: all other assays above

N#CCCOCCC#N
not listed: [8] | [12] | [20]
inactive: all other assays above

CC(=O)CCC(C)C
not listed: [11] | [12]
inactive: all other assays above
